# Measurements: the supplement of paper PMC11732987, “Enantioselective OTUD7B fragment discovery through chemoproteomics screening and high-throughput optimisation” (Communications Chemistry, 2025)
# Unmarked numbers belong to inactive results.
# How the values were obtained:
# Assay in all cases: log2 ratio of Biotin-Ahx-Ub-VS probe labelling (fragment/DMSO); higher = less target engagement (more negative = stronger competition), active = hit call of the paper (q ≤ 0.05, log2 ratio ≤ -1)
# Conditions in all cases: compound concentration: 200 uM; treatment time: 3 h
# [1] = target: T1, OTUD6B (UniProt Q8N6M0)
# T1 sequence (whole entry): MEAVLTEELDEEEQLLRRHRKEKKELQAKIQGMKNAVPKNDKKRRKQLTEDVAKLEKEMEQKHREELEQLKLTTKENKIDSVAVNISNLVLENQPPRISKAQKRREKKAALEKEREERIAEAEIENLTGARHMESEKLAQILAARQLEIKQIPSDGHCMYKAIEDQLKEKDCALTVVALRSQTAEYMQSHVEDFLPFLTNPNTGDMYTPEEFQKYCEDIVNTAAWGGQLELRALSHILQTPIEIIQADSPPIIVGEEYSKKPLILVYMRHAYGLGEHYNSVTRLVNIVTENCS
# Method in brief: (§1)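 HEK293T lysate, 495 µg per sample in Tris/CHAPS/IGEPAL buffer with protease inhibitors, was treated in triplicate with fragment at 200 µM or vehicle for 3 h and then with Biotin-Ahx-Ub-VS at 0.5 µM final for 1 h. Labelled DUBs were NeutrAvidin-enriched, digested with LysC and trypsin, and run by diaPASEF LC-MS/MS. Spectronaut label-free quantities were global-median-normalised, and values are average log2 fragment/vehicle ratios by unpaired t-test on proteins with ≥2 unique peptides.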
# [2] = target: T2, OTUD7B (UniProt Q6GQQ9)
# T2 sequence (whole entry): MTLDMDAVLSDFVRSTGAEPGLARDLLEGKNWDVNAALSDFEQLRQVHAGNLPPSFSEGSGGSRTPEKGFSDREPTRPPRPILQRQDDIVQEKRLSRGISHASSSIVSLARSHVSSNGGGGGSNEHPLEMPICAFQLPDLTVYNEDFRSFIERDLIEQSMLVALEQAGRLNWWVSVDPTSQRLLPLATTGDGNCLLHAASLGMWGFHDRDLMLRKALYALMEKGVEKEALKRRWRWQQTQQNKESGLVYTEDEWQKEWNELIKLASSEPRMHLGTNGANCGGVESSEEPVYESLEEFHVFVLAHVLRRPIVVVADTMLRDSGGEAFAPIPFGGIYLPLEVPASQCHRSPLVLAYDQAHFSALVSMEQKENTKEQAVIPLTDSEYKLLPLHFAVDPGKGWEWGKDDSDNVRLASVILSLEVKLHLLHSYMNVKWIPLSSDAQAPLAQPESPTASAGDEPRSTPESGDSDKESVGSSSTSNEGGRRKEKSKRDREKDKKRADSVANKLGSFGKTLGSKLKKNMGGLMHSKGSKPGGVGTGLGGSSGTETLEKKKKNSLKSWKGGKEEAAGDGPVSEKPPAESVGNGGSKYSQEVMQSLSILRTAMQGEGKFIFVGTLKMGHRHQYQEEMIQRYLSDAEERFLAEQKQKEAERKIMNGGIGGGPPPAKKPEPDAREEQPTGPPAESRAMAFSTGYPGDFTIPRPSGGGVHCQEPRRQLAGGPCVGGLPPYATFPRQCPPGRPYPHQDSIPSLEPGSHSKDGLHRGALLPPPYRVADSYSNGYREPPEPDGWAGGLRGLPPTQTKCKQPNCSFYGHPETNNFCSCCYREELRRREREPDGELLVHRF
# Method in brief: as §1
# [3] = target: PRPF8 (UniProt Q6P2Q9)
# Method in brief: as §1
# [4] = target: T3, PSMD7 (UniProt P51665)
# T3 sequence (whole entry): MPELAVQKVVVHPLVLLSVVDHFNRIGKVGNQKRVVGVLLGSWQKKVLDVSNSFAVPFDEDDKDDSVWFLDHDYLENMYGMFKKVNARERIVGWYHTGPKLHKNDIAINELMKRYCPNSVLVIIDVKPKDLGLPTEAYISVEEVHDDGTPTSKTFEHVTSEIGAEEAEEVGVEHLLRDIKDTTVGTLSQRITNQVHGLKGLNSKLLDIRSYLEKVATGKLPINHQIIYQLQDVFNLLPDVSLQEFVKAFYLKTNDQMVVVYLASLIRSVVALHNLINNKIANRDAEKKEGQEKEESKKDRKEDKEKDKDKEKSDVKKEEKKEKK
# Method in brief: as §1
# [5] = target: UCHL1 (UniProt P09936)
# Method in brief: as §1
# [6] = target: T4, UCHL3 (UniProt P15374)
# T4 sequence (whole entry): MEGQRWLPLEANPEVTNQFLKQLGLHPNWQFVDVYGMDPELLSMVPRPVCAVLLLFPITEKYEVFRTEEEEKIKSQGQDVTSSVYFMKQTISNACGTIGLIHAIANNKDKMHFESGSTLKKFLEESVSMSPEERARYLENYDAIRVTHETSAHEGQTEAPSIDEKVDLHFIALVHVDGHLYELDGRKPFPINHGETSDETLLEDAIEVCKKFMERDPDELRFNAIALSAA
# Method in brief: as §1
# [7] = target: T5, UCHL5 (UniProt Q9Y5K5)
# T5 sequence (whole entry): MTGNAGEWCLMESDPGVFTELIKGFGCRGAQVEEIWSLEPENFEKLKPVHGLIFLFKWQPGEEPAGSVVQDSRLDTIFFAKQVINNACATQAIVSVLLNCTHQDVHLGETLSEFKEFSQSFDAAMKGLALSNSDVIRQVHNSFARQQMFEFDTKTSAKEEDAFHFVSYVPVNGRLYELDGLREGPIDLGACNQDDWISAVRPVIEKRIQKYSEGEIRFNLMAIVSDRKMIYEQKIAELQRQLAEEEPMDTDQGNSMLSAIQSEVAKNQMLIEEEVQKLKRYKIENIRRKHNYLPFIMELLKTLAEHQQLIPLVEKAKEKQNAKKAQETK
# Method in brief: as §1
# [8] = target: USP10 (UniProt Q14694)
# Method in brief: as §1
# [9] = target: T6, USP15 (UniProt Q9Y4E8)
# T6 sequence (whole entry): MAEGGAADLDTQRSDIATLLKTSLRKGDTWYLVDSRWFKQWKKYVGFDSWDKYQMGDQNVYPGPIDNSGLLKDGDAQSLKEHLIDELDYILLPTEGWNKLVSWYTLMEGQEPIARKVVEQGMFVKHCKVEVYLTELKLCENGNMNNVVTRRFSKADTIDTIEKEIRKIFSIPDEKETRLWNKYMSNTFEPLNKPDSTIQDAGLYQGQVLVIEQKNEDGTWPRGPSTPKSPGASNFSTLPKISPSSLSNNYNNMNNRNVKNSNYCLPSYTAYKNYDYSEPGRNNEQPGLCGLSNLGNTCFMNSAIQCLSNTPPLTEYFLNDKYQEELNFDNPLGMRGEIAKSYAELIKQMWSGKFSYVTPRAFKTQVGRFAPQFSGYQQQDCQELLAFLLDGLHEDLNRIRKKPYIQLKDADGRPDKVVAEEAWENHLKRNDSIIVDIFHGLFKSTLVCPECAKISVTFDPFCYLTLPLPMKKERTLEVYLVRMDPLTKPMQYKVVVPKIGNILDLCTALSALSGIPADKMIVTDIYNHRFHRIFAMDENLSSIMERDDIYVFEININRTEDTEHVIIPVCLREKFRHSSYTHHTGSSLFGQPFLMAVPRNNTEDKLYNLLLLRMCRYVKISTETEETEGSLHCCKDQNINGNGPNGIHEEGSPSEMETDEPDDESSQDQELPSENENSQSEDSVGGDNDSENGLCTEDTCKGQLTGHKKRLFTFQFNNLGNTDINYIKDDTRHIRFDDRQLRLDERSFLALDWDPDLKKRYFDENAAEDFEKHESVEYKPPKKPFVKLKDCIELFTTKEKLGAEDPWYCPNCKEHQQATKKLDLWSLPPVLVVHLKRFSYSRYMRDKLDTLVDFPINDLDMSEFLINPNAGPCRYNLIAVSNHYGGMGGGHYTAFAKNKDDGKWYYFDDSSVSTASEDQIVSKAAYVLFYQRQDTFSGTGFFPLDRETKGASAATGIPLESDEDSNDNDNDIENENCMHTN
# Method in brief: as §1
# [10] = target: USP16 (UniProt Q9Y5T5)
# Method in brief: as §1
# Chain of USP10 (Q14694 whole entry): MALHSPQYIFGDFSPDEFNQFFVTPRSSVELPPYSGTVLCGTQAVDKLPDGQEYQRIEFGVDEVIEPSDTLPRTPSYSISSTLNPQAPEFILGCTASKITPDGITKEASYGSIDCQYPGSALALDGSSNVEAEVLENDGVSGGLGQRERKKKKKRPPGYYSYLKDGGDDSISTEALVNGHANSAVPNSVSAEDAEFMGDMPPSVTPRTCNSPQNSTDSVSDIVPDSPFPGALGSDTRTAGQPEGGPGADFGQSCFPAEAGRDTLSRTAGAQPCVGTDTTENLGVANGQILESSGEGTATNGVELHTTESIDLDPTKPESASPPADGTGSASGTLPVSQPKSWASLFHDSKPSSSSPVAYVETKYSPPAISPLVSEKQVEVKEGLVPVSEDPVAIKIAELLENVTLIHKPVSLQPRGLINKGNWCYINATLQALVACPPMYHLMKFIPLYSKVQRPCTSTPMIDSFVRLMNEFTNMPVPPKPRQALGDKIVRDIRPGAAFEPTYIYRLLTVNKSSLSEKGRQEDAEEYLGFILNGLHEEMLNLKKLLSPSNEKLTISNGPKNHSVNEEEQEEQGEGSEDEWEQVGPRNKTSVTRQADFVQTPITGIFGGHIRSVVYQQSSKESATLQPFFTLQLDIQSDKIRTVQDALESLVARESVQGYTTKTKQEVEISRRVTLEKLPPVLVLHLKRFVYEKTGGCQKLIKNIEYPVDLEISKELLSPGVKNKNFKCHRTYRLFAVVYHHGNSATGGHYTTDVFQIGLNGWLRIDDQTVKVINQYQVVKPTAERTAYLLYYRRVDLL
# Chain of USP16 (Q9Y5T5 whole entry, looked up): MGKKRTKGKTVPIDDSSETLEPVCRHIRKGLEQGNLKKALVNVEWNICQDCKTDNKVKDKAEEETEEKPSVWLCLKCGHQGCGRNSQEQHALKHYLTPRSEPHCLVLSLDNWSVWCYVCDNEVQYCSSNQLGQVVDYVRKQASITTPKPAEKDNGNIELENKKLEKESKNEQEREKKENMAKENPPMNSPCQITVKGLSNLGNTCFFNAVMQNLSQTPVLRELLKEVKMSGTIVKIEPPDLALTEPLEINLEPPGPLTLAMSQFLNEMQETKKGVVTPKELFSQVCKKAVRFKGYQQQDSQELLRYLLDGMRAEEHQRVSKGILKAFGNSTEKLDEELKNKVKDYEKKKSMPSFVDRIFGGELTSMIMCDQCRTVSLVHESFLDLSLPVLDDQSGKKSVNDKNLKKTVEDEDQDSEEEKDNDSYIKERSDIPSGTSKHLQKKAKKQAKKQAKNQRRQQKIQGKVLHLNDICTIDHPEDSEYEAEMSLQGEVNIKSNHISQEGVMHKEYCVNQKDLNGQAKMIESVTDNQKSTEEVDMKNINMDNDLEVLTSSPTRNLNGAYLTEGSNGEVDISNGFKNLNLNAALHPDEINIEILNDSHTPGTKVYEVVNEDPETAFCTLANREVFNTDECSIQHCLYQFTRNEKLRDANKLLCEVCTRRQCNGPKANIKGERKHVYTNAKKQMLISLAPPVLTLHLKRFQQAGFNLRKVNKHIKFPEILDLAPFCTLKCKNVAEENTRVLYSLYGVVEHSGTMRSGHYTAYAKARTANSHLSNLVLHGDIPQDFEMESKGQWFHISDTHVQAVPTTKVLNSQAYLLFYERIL
# Chain of UCHL1 (P09936 whole entry, looked up): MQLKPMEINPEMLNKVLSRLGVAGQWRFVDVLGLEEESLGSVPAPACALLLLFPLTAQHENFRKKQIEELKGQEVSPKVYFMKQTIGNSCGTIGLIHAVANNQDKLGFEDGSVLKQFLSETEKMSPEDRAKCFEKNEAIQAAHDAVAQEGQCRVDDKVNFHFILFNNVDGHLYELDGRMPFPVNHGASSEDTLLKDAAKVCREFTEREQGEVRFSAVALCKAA
smiles,measurement,setting,value
Cc1ncsc1CCNC(=O)CCl,log2 ratio of Biotin-Ahx-Ub-VS probe labelling,[1],0.143
same,log2 ratio of Biotin-Ahx-Ub-VS probe labelling,[2],-0.157
same,log2 ratio of Biotin-Ahx-Ub-VS probe labelling,[3],0.116
same,log2 ratio of Biotin-Ahx-Ub-VS probe labelling,[4],0.433
same,log2 ratio of Biotin-Ahx-Ub-VS probe labelling,[5],-1.31 (active)
same,log2 ratio of Biotin-Ahx-Ub-VS probe labelling,[6],0.292
same,log2 ratio of Biotin-Ahx-Ub-VS probe labelling,[7],-0.131
same,log2 ratio of Biotin-Ahx-Ub-VS probe labelling,[8],0.0995
same,log2 ratio of Biotin-Ahx-Ub-VS probe labelling,[9],0.22
same,log2 ratio of Biotin-Ahx-Ub-VS probe labelling,[10],0.106
